# Assay results as given in the supplement of paper PMC4466140.
# B1: unnamed (peptide)
# chain: STPQTMRQAPKRPDA
# Biological target: CaNbp2
# Assay: SPOT peptide array binding signal intensity (averaged, normalized) (arbitrary units (background-subtracted, floor 0; scale differs between SH3 domains)); higher = stronger binding of the SH3 domain to the peptide
# Procedure, shortened: (§1)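 To measure binding, SH3 domains from four yeast species were fused to GST, expressed in E. coli BL21(DE3) and purified on glutathione Sepharose. Each domain was incubated at 10 μg/ml overnight at 4°C on cellulose membranes with synthetic 15-mer peptides whose cysteines were replaced by serines. Anti-GST antibody, an HRP anti-mouse secondary and luminol were used for detection, and images were quantified with Genespotter. Reported binding signal is normalized, background-subtracted spot intensity averaged over replicates, in arbitrary units that differ between domains.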
row,Binder,SPOT peptide array binding signal intensity
1,B1,653

# Biological target: CaRvs167
# Assay: as above
# Procedure, shortened: as §1
row,Binder,SPOT peptide array binding signal intensity
1,B1,28.8

# Biological target: CaRvs167-3
# Assay: as above
# Procedure, shortened: as §1
row,Binder,SPOT peptide array binding signal intensity
1,B1,1

# Biological target: CaSho1
# Assay: as above
# Procedure, shortened: as §1
row,Binder,SPOT peptide array binding signal intensity
1,B1,100

# Biological target: CaSla1-D1-D2
# Assay: as above
# Procedure, shortened: as §1
row,Binder,SPOT peptide array binding signal intensity
1,B1,198

# Biological target: CaSla1-D3
# Assay: as above
# Procedure, shortened: as §1
row,Binder,SPOT peptide array binding signal intensity
1,B1,225

# Biological target: ScAbp1
# Assay: as above
# Procedure, shortened: as §1
row,Binder,SPOT peptide array binding signal intensity
1,B1,2.5

# Biological target: ScBbc1
# Assay: as above
# Procedure, shortened: as §1
row,Binder,SPOT peptide array binding signal intensity
1,B1,49.5

# Biological target: ScBem1-D1
# Assay: as above
# Procedure, shortened: as §1
row,Binder,SPOT peptide array binding signal intensity
1,B1,8.5

# Biological target: ScBzz1-D1
# Assay: as above
# Procedure, shortened: as §1
row,Binder,SPOT peptide array binding signal intensity
1,B1,3

# Biological target: ScBzz1-D2
# Assay: as above
# Procedure, shortened: as §1
row,Binder,SPOT peptide array binding signal intensity
1,B1,26

# Biological target: ScCyk3
# Assay: as above
# Procedure, shortened: as §1
row,Binder,SPOT peptide array binding signal intensity
1,B1,≤ 0

# Biological target: ScFus1
# Assay: as above
# Procedure, shortened: as §1
row,Binder,SPOT peptide array binding signal intensity
1,B1,39

# Biological target: ScHof1
# Assay: as above
# Procedure, shortened: as §1
row,Binder,SPOT peptide array binding signal intensity
1,B1,≤ 0

# Biological target: ScHse1
# Assay: as above
# Procedure, shortened: as §1
row,Binder,SPOT peptide array binding signal intensity
1,B1,72

# Biological target: ScLsb1
# Assay: as above
# Procedure, shortened: as §1
row,Binder,SPOT peptide array binding signal intensity
1,B1,5.5

# Biological target: ScLsb2
# Assay: as above
# Procedure, shortened: as §1
row,Binder,SPOT peptide array binding signal intensity
1,B1,5

# Biological target: ScLsb3
# Assay: as above
# Procedure, shortened: as §1
row,Binder,SPOT peptide array binding signal intensity
1,B1,300

# Biological target: ScLsb4
# Assay: as above
# Procedure, shortened: as §1
row,Binder,SPOT peptide array binding signal intensity
1,B1,35

# Biological target: ScMyo3
# Assay: as above
# Procedure, shortened: as §1
row,Binder,SPOT peptide array binding signal intensity
1,B1,196

# Biological target: ScMyo5
# Assay: as above
# Procedure, shortened: as §1
row,Binder,SPOT peptide array binding signal intensity
1,B1,72.5

# Biological target: ScNbp2
# Assay: as above
# Procedure, shortened: as §1
row,Binder,SPOT peptide array binding signal intensity
1,B1,2290

# Biological target: ScPex13
# Assay: as above
# Procedure, shortened: as §1
row,Binder,SPOT peptide array binding signal intensity
1,B1,339

# Biological target: ScRvs167
# Assay: as above
# Procedure, shortened: as §1
row,Binder,SPOT peptide array binding signal intensity
1,B1,39.7

# Biological target: ScSho1
# Assay: as above
# Procedure, shortened: as §1
row,Binder,SPOT peptide array binding signal intensity
1,B1,171

# Biological target: ScSla1-D1-D2
# Assay: as above
# Procedure, shortened: as §1
row,Binder,SPOT peptide array binding signal intensity
1,B1,736

# Biological target: ScSla1-D3
# Assay: as above
# Procedure, shortened: as §1
row,Binder,SPOT peptide array binding signal intensity
1,B1,540

# Biological target: SpAbp1-D1
# Assay: as above
# Procedure, shortened: as §1
row,Binder,SPOT peptide array binding signal intensity
1,B1,≤ 0

# Biological target: SpBbc1
# Assay: as above
# Procedure, shortened: as §1
row,Binder,SPOT peptide array binding signal intensity
1,B1,5

# Biological target: SpBzz1-D1
# Assay: as above
# Procedure, shortened: as §1
row,Binder,SPOT peptide array binding signal intensity
1,B1,116

# Biological target: SpBzz1-D2
# Assay: as above
# Procedure, shortened: as §1
row,Binder,SPOT peptide array binding signal intensity
1,B1,11

# Biological target: SpCyk3
# Assay: as above
# Procedure, shortened: as §1
row,Binder,SPOT peptide array binding signal intensity
1,B1,6

# Biological target: SpHof1
# Assay: as above
# Procedure, shortened: as §1
row,Binder,SPOT peptide array binding signal intensity
1,B1,25

# Biological target: SpHof1-2
# Assay: as above
# Procedure, shortened: as §1
row,Binder,SPOT peptide array binding signal intensity
1,B1,38.8

# Biological target: SpHof1-3
# Assay: as above
# Procedure, shortened: as §1
row,Binder,SPOT peptide array binding signal intensity
1,B1,≤ 0

# Biological target: SpHse1
# Assay: as above
# Procedure, shortened: as §1
row,Binder,SPOT peptide array binding signal intensity
1,B1,190

# Biological target: SpLsb1
# Assay: as above
# Procedure, shortened: as §1
row,Binder,SPOT peptide array binding signal intensity
1,B1,≤ 0

# Biological target: SpLsb4
# Assay: as above
# Procedure, shortened: as §1
row,Binder,SPOT peptide array binding signal intensity
1,B1,384

# Biological target: SpMyo1
# Assay: as above
# Procedure, shortened: as §1
row,Binder,SPOT peptide array binding signal intensity
1,B1,325

# Biological target: SpNbp2
# Assay: as above
# Procedure, shortened: as §1
row,Binder,SPOT peptide array binding signal intensity
1,B1,266

# Biological target: SpPex13
# Assay: as above
# Procedure, shortened: as §1
row,Binder,SPOT peptide array binding signal intensity
1,B1,51

# Biological target: SpRvs167
# Assay: as above
# Procedure, shortened: as §1
row,Binder,SPOT peptide array binding signal intensity
1,B1,25.8

# Biological target: SpSla1-D1-D2
# Assay: as above
# Procedure, shortened: as §1
row,Binder,SPOT peptide array binding signal intensity
1,B1,1.5

# Biological target: SpSla1-D3
# Assay: as above
# Procedure, shortened: as §1
row,Binder,SPOT peptide array binding signal intensity
1,B1,182
